# Screening data (PubChem BioAssay)
# aSyn 5UTR act = Activators working through SNCA 5'UTR binding (MLPCN); alpha-synuclein 5'UTR reporter, activators screen; activity score, % (tested at 7.5 µM), hits read low; 300,000 tested, 7.1% active; in the data active means activity score below about -60%
# Numbers stand for hits; 0 = inactive. Not all results are given here.
SMILES,aSyn 5UTR act
COc1ccccc1N1CCN(C(=O)CSc2ccccc2)CC1,-82
Cn1c(-c2ccc3ccccc3n2)[n+](C)c2ccccc21,-65
Clc1nc2ccccc2cc1/C=N/Nc1nc2ccccc2[nH]1,-97.2
O=C(c1cc2ccccc2oc1=O)N(Cc1ccco1)C1CCS(=O)(=O)C1 (stereo unspecified),-97
CCOC(=O)c1ccc(NC(=S)Nc2ccc(Br)cc2N)cc1,-114.0
O=C(CSc1nc2ccccc2o1)Nc1ccc(N2CCOCC2)c(Cl)c1,-164.9
CCOC(=O)C(=CNc1ccc(C(F)(F)F)cc1Cl)C(=O)OCC,-97
C/C(CC(=O)Nc1ccc2c(c1)OCCO2)=N\NC(=O)C(=O)Nc1ccccc1C,-74
CCSc1nsc(NC(=O)Nc2ccc(F)cc2F)n1,-138.3
O=C(NC(=S)Nc1ccc(Cl)cc1)c1ccccc1,-177.0
Cc1ccc(NC(=O)/C(C#N)=C/c2cccs2)c(C)c1,-169
Cc1cc(/C=c2/sc3nc4ccccc4n3c2=O)c(C)n1-c1ccccn1,0
CCc1ccc(NC(=O)Cc2ccc(OC)cc2)cc1,-67
COc1cc(/C=N\NC(=O)c2ccc(C)nc2)ccc1OC(=O)c1ccc2c(c1)OCO2,-67.2
c1ccc(SCc2nc3ccccc3[nH]2)nc1,-75
Clc1ccc2nc(COc3ccccc3)[nH]c2c1,-150.7
Cc1cc(O)c(C(=O)Cc2csc(C)n2)c(O)c1,-132
Cc1ccc(C2CC(c3ccccc3)=NN2C(=S)Nc2ccccc2)o1 (stereo unspecified),-65.1
CN(C)c1ccc(NC(=O)Nc2cccc3ccccc23)cc1,-77
CC(=O)Nc1ccc(/C=C/c2ccc3cccc([N+](=O)[O-])c3n2)cc1,-112
CN1CCN(c2ccc(NC(=O)c3cccs3)cc2)CC1,-87.6
C#CC[N+](C)(C)CCCCCCCCC,0
OCc1cn(-c2ccccc2)nc1-c1ccc(Br)cc1,-117
Nc1ccc(S(=O)(=O)Nc2nccc(/C=C/c3ccccc3F)n2)cc1,-65
N/C(=N\OC(=O)CSc1ccccc1)c1ccccn1,-88
SMILES,aSyn 5UTR act
O=C(Nc1cccc(C(=O)Nc2ccc(Br)cc2)c1)c1ccccc1,-110.7
CS(=O)c1ccccc1-c1nc(-c2ccc(Cl)cc2)no1 (stereo unspecified),-143.1
COc1ccc(O)c(/C=N/N2CCCCC2)c1,-150
Cc1ccc(-c2nc(C=Nc3ccccc3)c(O)o2)cc1,-102
O=C(NCCCn1ccnc1)c1cc(-c2cccc(O)c2)on1,-65
O=[N+]([O-])c1cccn2cc(-c3ccc(Br)cc3)nc12,-315
CC(Oc1cccc(Cl)c1)C(=O)Nc1nc(-c2ccccn2)cs1 (stereo unspecified),0
CCCN(CCC)CCCNC(=S)Nc1ccc2nc(N3CCCC3)cc(C)c2c1,-72
Cn1cnnc1Sc1ccc(/C=C/C(=O)c2ccc(O)cc2)cc1[N+](=O)[O-],-111
O=C(NNC(=S)Nc1ccccc1)c1cccc(Br)c1,-95
CC(C)c1ccc2[nH]c3c(c2c1)[C@@H]1CCN2C(=O)CCC[C@H](C3)[C@H]12,-92.6
COc1ccc(OC)c(Cc2nnc(CCC(=O)N3CCCCC3c3nccs3)o2)c1 (stereo unspecified),-115.9
Cc1ccc(NC(=O)Nc2cccs2)nc1,-168
CCC(C)(C)C1CCc2[nH]nc(C(=O)N/N=C(\C)c3ccco3)c2C1 (stereo unspecified),-136
COc1ccc(Nc2nc(-c3cccnc3)cs2)c(OC)c1,-175
CC1=C(C)CC(C(=O)NCC(=O)c2ccccc2)C(C(=O)O)C1 (stereo unspecified),-169.1
Cc1sc(NC(=O)CS(=O)(=O)c2ccccc2)c(C#N)c1C,-87.4
CS(=O)c1nc(-c2ccc(Br)cc2)cc(-c2ccccc2)c1C#N (stereo unspecified),0
C/C(=N\NC(=O)c1nn(C)c(C)c1Br)c1cccc(NC(=O)c2ccoc2C)c1,-71.3
Cc1nc(SCC(=O)N2CCc3ccccc32)n[nH]1,-68
COc1cccc(/C=N/Nc2nccnc2Cl)c1O,0
O=C(CCN1C(=O)/C(=C/c2cccs2)SC1=S)N1CCCCC1,-90
Oc1ccccc1N=Cc1sc2ccccc2c1Cl,-103.9
c1ccc(CSc2ccc(-c3cccnc3)nn2)cc1,-117
CC(C)(C)c1ccc(C(=O)Nc2cccnc2)cc1,-91.0
SMILES,aSyn 5UTR act
COc1ccc(OC)c(-c2nnc(-c3ccc(C)o3)o2)c1,-63
Cc1cccc2c1-c1sc(C(=O)Nc3cccc([N+](=O)[O-])c3C)cc1CO2,-72.9
Clc1ccc(/C=C/c2ncc[nH]2)c(Cl)c1,-169.4
CCOC(=O)c1c(NC(=O)c2cc(C)oc2C)sc(C(=O)Nc2ccc(Cl)cc2)c1C,-102
COc1ccc(-c2nc3cc(NC(=S)NC(=O)Cc4ccccc4)ccc3o2)cc1,-143
CC(C)Cc1nnc(NC(=O)C23CC4CC(CC(C4)C2)C3)s1,-103
COc1ccc(N/N=C(\C#N)C(=N)N2CCCCC2)cc1,-82
O=C(NCCNc1ccccc1[N+](=O)[O-])c1cc(F)c(F)cc1Cl,-93
CCC(=O)Nc1cccc(NC(=S)NC(=O)c2ccccc2Cl)c1,-82
O=C(COc1ccc(Oc2ccccc2)cc1)NCc1cn2ccccc2n1,0
C=CC[C@]12CC=CC(=O)[C@@]1(O)O[C@H](c1ccc(OC)c(OC)c1)[C@H]2C,-94.0
O=C(CNC(=O)c1ccc2c(c1)OCO2)Nc1ncccc1O,-77
COc1c(C(=O)NCCSC(C)(C)C)ccc2ccccc12,-61.7
Nc1ncc(Br)cc1N=Cc1ccccc1,-197
CCOC(=O)c1c(NC(=O)CSc2nc3ccccc3[nH]2)sc2c1CC(C)(C)NC2(C)C,-101
CSC1=NC(=O)/C(=C/c2ccc(SC)cc2)S1,-81
CN(C)c1ccc(NC(=O)Nc2ccc3snnc3c2)cc1,-115
Cn1c(SCc2ccccc2)nnc1-c1ccc2c(c1)OCO2,-192
COc1ccccc1-c1ccc(=O)n(CC(=O)NCc2cccs2)n1,-73
COC(=O)Cc1csc(Nc2ccc(Cl)cc2)n1,-67.7
COc1ccc(NC(=O)CSc2nccn2Cc2ccco2)cc1,-96.0
CCCC(C)C(=O)Nc1nc(C)c(-c2csc(Nc3cc(OC)ccc3OC)n2)s1 (stereo unspecified),0
O=C(O)c1cccc(NC(=S)N/N=C/c2cccc(O)c2)c1,0
Cn1nccc1C(=O)N/N=C/c1c(O)ccc2ccccc12,0
COc1cc(O)sc1C=Nc1ccc(Cl)cc1,-92
SMILES,aSyn 5UTR act
O=C(c1ccccn1)c1cc2ccccc2n1S(=O)(=O)c1ccccc1,-91.2
O=C(CSc1nnc2ccccn12)N1CCc2ccccc2C1,-94
COc1ccc(OC)c(NC(=O)c2cc(-c3cc(C)c(C)cc3O)n[nH]2)c1,-95
Cc1ccc(NC(=O)c2ccc(OC(=O)CCN3C(=O)c4ccccc4C3=O)cc2)cc1,-146.2
O=C(Nc1ccc(F)cc1F)c1cccc(C(=O)Nc2ccc(F)cc2F)n1,0
Cc1c(NC(=O)c2ccc(-c3ccccc3)cc2)cccc1C(=O)O,-85.3
Cc1csc(SCc2nnc(-c3ccccc3Br)o2)n1,-88
O=C(CSc1ccccc1)N1CCc2ccccc21,-113
COc1ccc(-c2cc3c(=O)n(CC(=O)NCCCN4CCC(Cc5ccccc5)CC4)ncn3n2)cc1,0
Cc1cc(/C=C2/C(=O)NN(c3ccccc3)C2=O)c(C)n1-c1cccc(O)c1,-74
CCOC(=O)C(C)N1C(=O)S/C(=C/c2cc(C)n(-c3ccccn3)c2C)C1=O (stereo unspecified),-143
COc1ccc2c(c1)CC/C2=N\NC(=O)c1ccccc1,-111.3
O=C(NNC(=S)Nc1ccc(F)cc1)c1ccccc1OC(F)F,-62.7
CCOC(=O)c1sc(-c2ccc(OC)cc2)cc1N,-158.4
O=C(Nc1ccccc1Br)c1cc(=O)c2ccccc2o1,-183.7
O=C(c1ccc2c(c1)OCO2)N1CCc2ccccc2C1,-113
Cc1ccsc1/C=N/Nc1nc2ccccc2s1,-148.3
COc1cccc(Nc2ncnc3nc[nH]c23)c1,-83.4
N/C(=N\OC(=O)c1cccc(F)c1)c1cccc([N+](=O)[O-])c1,-104
